# A selection: hits, their analogues and other compounds. The true share with any hit is near 19%.
# ASM inhibitor = Inhibitors of Secretory Acid Sphingomyelinase (S-ASM): qHTS; Sphingomyelin phosphodiesterase (Homo sapiens), P17405; placental ASM, HMU-PC fluorogenic substrate, 60 min; Potency, µM (top dose mostly 57.5 µM), without a hit: top-dose activity change, negative = inhibition, actives largely listed as inhibitors; 340,000 tested, 0.006% active; AID 504937, 2011; note: potency is the fitted concentration of half-maximal effect
# Target sequence (P17405 47-631 limits assumed): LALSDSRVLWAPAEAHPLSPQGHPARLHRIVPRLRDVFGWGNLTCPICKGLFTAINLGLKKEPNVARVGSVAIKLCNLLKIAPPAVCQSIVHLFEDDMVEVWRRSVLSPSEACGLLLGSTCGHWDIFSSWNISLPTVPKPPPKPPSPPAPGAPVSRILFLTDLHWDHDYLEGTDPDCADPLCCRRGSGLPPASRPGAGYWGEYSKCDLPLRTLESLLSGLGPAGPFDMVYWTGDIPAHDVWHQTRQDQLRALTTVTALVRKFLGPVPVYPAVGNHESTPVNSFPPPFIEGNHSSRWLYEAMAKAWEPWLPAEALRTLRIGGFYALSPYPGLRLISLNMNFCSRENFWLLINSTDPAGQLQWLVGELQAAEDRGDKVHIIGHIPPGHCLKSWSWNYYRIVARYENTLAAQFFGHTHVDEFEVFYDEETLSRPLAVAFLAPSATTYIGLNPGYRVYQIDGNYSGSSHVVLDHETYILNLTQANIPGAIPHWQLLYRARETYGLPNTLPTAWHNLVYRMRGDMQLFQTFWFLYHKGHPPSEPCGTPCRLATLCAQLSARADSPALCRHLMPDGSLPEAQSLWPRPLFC
#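 Fluorogenic HMU-PC substrate (9 uM final) is turned over by placental ASM in 60 min at 37 C after a 10 min compound preincubation. Reaction ended by alkaline stop (pH 10), with fluorescence read at 386/447 nm.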
# IL-1B inflam inh = qHTS for Inhibitors of Inflammasome Signaling: IL-1-beta AlphaLISA Primary Screen | THP-1 LPS/ATP IL-1B secretion, AlphaLISA, 16 h; stronger effect = lower value | activity change, % at 57.5 µM | 360,000 tested, 4.7% active; in the data active = activity change below about -50%; inconclusive = mostly about -30% to -49%; note: % is set by controls: 0 for no effect and ±100 for the full control effect
#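 THP-1 cells pretreated 1 hr with compounds (up to 57.5 uM final), then stimulated with LPS (250 ng/mL final) plus ATP (1.25 mM final); secreted IL-1B measured by AlphaLISA after 16 hr, decreased signal indicating inhibition.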
# TDP1 cell noCPT = qHTS for Inhibitors of human tyrosyl-DNA phosphodiesterase 1 (TDP1): qHTS in cells in absence of CPT; 420,000 tested, 15% active; DT40 Tdp1-/- hTDP1 cells, no CPT, ATP luminescence, 48 h; Potency, µM (top dose mostly 46.2 µM), without a hit: top-dose activity change, negative = growth inhibition, hits mostly inhibitors; note: potency is the fitted concentration of half-maximal effect; % is set by controls: 0 for no effect and ±100 for the full control effect; nearly all actives have a fitted effect of over 55% in size
#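 Chicken DT40 Tdp1-/- cells stably complemented with human TDP1 were seeded at 400 cells/well with DMSO in place of 20 nM camptothecin. After compound pinning, cells grew at least 48 hr at 37 °C; viability read by CellTiter-Glo luminescence.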
# TDP1 cell CPT = qHTS for Inhibitors of human tyrosyl-DNA phosphodiesterase 1 (TDP1): qHTS in cells in presence of CPT | AID 686979, 2013 | Potency, µM (series often up to 46.2 µM), without a hit: top-dose activity change, negative = growth inhibition, actives largely listed as inhibitors | chicken DT40 Tdp1-/-;hTDP1 cells + 20 nM CPT, ATP luminescence, 48 h | 420,000 tested, 12% active; note: potency is the fitted concentration of half-maximal effect; % is set by controls: 0 for no effect and ±100 for the full control effect; nearly all actives have a fitted effect of over 55% in size
#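 Chicken DT40 Tdp1-/- cells complemented with human TDP1, 400 cells/well, exposed to compounds plus 20 nM camptothecin for at least 48 h at 37 C; viability read as ATP content by CellTiter-Glo luminescence.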
# HepG2 tox = qHTS for Inhibitors of TGF-b: Cytotox Counterscreen; HepG2 CAGA-GFP viability, ATP luminescence, 18 h; Potency, µM (top dose mostly 46.1 µM), without a hit: top-dose activity change, negative = cytotoxicity, most hits filed as cytotoxic; 410,000 tested, 0.76% active; AID 588856, 2011; note: potency is the fitted concentration of half-maximal effect
#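 CellTiter-Glo luminescence gave cytotoxicity after 18 hours at 37 degrees C. The cells were HepG2 CAGA-GFP in 1% FBS DMEM, stimulated with 500 pg/mL TGF-beta after compound addition. %Activity was normalised to no-cell wells (complete cell-killing) and DMSO (no toxicity), and curves were fitted and classified.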
# TGFb inhibitor = qHTS for Inhibitors of TGF-b; AID 588855, 2011; Potency, µM (highest dose often 46.1 µM), without a hit: top-dose activity, negative = inhibition, actives largely listed as inhibitors; HepG2 CAGA-GFP TGF-b/SMAD3 reporter, GFP fluorescence, 18 h; TGF-beta stimulated, 500 pg/mL final; 410,000 tested, 1.2% active; note: potency is the fitted concentration of half-maximal effect; % is set by controls: 0 for no effect and ±100 for the full control effect; nearly all actives have a fitted effect of over 65% in size
#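 Cell-based qHTS in HEPG2 carrying a CAGA-GFP Smad reporter; compounds added before 500 pg/mL final TGF-beta, 18 h incubation at 37 degrees C, GFP fluorescence quantified per cell by imaging cytometry.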
# Active calls of the source: *; i = inactive; ? = inconclusive; . = not tested or not shown. Unless noted, calls come from the whole dose curve; as a rule, active = well fitted curve in the direction sought with a large enough effect; inconclusive = small, poorly fitted or top-dose-only effect, or another doubt; inactive = no such curve, though single readings can be large; an effect the other way counts as inactive or inconclusive.
SMILES,ASM inhibitor,IL-1B inflam inh,TDP1 cell noCPT,TDP1 cell CPT,HepG2 tox,TGFb inhibitor
Cc1ccc(S(=O)(=O)n2nc(-c3ccco3)nc2NCc2ccccc2Cl)cc1,.,.,?,?,-0.9%,-7.3%
COc1ccc(/C=C2/SC(=S)N(CCCC(=O)Nc3ccccc3C(=O)O)C2=O)cc1,-0.2%,20.0,-3.4%,1.6%,-5.9%,-8.5%
COc1ccc(OC)c(CCNC(=O)c2cnn(-c3ccccc3)c2-n2cccc2)c1,.,.,1.84µM*,23.1µM*,-26.8%,?
Cc1ccc(NC(=O)CSc2nc3ccccc3c3nc(CCc4c(C)n[nH]c4C)nn23)cc1F,-4.1%,-5.8,6.51µM*,7.31µM*,-47.1%,-16.4%
COc1cc(NC(=O)CCN2CCN(c3ccccc3F)CC2)cc(OC)c1,3.7%,?,-13.0%,29.1µM*,-45.9%,-1.4%
CCN(CC)c1ccc(C(=O)NC(=S)N2CCN(Cc3ccc4c(c3)OCO4)CC2)cc1,0.0%,-25.0,-21.3%,?,-8.0%,1.4%
N#Cc1nc(-c2ccc(OCc3ccc(Cl)cc3)cc2)oc1N1CCCCC1,.,.,?,-24.2%,-8.6%,-0.9%
CCn1cc(S(=O)(=O)Nc2ncccn2)cn1,2.9%,2.5,22.9%,-8.2%,14.5%,0.0%
CC(C)CSc1nc(N2CCOCC2)c2c(c1C#N)CC(C)(C)SC2,-1.6%,-0.2,?,?,3.0%,36.9%
Cc1ccc(OCC(=O)c2cc(C)n(C)c2C)c([N+](=O)[O-])n1,3.4%,14.4,-15.4%,-9.5%,10.5%,5.4%
CC(C)CCNC(=O)c1ccc(Cn2c(=O)c3cccn3c3cccnc32)cc1,.,.,0.517µM*,?,-11.8%,-2.1%
CCOC(=O)Cc1csc(SCC(=O)c2c(N)n(CC(C)C)c(=O)n(C)c2=O)n1,2.0%,10.5,10.3µM*,9.2µM*,-4.5%,13.9%
CCOC(=O)N1CCN(S(=O)(=O)c2ccc(C(=O)N(CCCN(C)C)c3nc4ccc(Cl)cc4s3)cc2)CC1,-5.7%,-96.4*,18.4µM*,?,11.2µM*,?
COc1ccc2c(c1OC)C(=O)N(c1cccc(NC(C)=O)c1)C2,-0.5%,?,-0.2%,23.6%,-7.8%,-4.0%
O=C(NN1C(=O)/C(=C/c2ccc(O)cc2)SC1=S)c1ccccc1O,?,-8.8,?,-1.7%,-3.5%,-4.5%
COc1cccc(CNc2nc(-c3cccnc3)nc3ccccc23)c1,-4.9%,-93.2*,?,?,9.4%,-0.7%
COc1ccc(/C=C/c2c(-c3ccc(OC)cc3)oc3ccc(-c4ccc(OC)cc4)cc23)cc1,173.6%,-1.0,5.0%,-1.6%,14.9%,15.6%
Cc1ccc(-c2cc(C(F)F)n3ncc(C(=O)N4CCc5ccccc54)c3n2)cc1,-5.6%,43.8,1.84µM*,1.84µM*,6.7%,?
COc1cc2c(cc1OC)C1(NCC2)C(=O)Nc2ccccc21 (stereo not given),5.7%,-5.9,10.8%,-12.1%,-2.3%,-11.7%
Oc1ccc(Br)cc1-c1nc2cnccn2c1NC1CCCCC1,-15.9%,-70.3*,-24.7%,-19.0%,-26.4%,?
Cc1csc(NC(=O)C2CC(=O)N(c3ccc4c(c3)OCCO4)C2)n1 (stereo not given),-2.6%,0.0,11.0%,-18.8%,1.2%,13.3%
CCn1ccnc1CN1CCc2c([nH]c3ccccc23)C1C(C)(C)C (stereo not given),3.7%,-84.4*,?,?,-27.1%,-19.1%
CCCCCCCCCCCCN1[C@@H](CC(=O)O)c2cc(C(F)(F)F)ccc2S1(=O)=O,-5.6%,0.0,?,?,-70.1%,?
COc1ccc(CCNc2nc(-c3ccc(OC)c(OC)c3)cc(C(F)(F)F)n2)cc1OC,.,.,?,18.4µM*,-21.3%,?
Cc1cc(SCC(=O)Nc2ccc(O)cc2)n2ncc(-c3ccccc3)c2n1,8.1%,-51.1*,-2.4%,-30.0%,-2.4%,14.6%
SMILES,ASM inhibitor,IL-1B inflam inh,TDP1 cell noCPT,TDP1 cell CPT,HepG2 tox,TGFb inhibitor
Cc1ccc2occ(/C=N/NC(=O)c3ccccc3Br)c(=O)c2c1,5.2%,-3.4,-27.9%,?,12.3%,1.9%
O=C(NCc1ccco1)Nc1ccc2nsnc2c1,110.0%,-75.4*,14.6µM*,18.4µM*,-12.0%,?
COc1cccc(CN(C)C(=O)c2ccc(NC(=O)CC3SC(N4CCCC4)=NC3=O)cc2)c1OC (stereo not given),-3.2%,12.7,?,-13.7%,3.0%,1.0%
CCS(=O)(=O)c1ccc2oc(SCC(=O)Nc3ccc(OC)cc3)nc2c1,-3.2%,17.3,-5.9%,2.6%,-12.1%,-3.5%
CCOC(=O)CNC(=O)c1ccc(C#CC2(O)CCCCC2)cc1,0.7%,8.8,4.3%,17.0%,-5.3%,1.1%
Cc1cc2nc(-c3ccc(F)cc3)c(CC3CCCCC3)n2c(C)c1Br,.,35.9,20.6µM*,?,.,.
CC(NC(=O)CSc1ncccn1)c1ccc(Cl)cc1Cl (stereo not given),-0.9%,21.9,?,-4.9%,-15.8%,-9.3%
CCOCCn1ccc2c(OCC(=O)Nc3cc(C)cc(C)c3)cccc2c1=O,.,.,?,-29.8%,-23.5%,-28.2%
CN(Cc1ccccc1F)c1nc(-c2cccs2)nc2ccccc12,-7.1%,-11.5,?,?,0.9%,-2.5%
COc1ccc(CN(Cc2ccccc2)C(=O)c2cccc(C#N)c2)cc1COc1ccc(NC(C)=O)cc1,.,.,14.1µM*,8.91µM*,.,.
CCC(=O)C1=C(c2ccc(F)cc2)N(C(=O)CC)n2c(nnc2-c2ccc(OC)cc2)S1,.,.,2.91µM*,4.11µM*,8.1%,3.7%
COc1ccc(N2C(=O)CC(NNC(=O)c3ccc(Br)s3)C2=O)cc1 (stereo not given),-0.3%,-64.3*,12.4%,14.1%,-1.0%,-1.3%
CCC(C)NCCCCOc1ccc(Br)cc1 (stereo not given),-4.0%,-26.4,16.4µM*,?,18.1%,1.6%

# Screening results deposited in PubChem BioAssay by National Center for Advancing Translational Sciences (NCATS).
